Pf growth 48h – inhibits P. falciparum growth in the first generation, 48 h | P. falciparum luciferase growth in erythrocytes, 48 h | Potency, µM (titrated, usually from 28.7 µM), most hits filed as inhibitors | 310,000 compounds, 5.9% hits
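Firefly luciferase activity from engineered P. falciparum reports growth; inhibitors lower the luminescent signal. Cultures contained 2% hematocrit erythrocytes at 0.1% final parasitemia.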
HCV inhibitor – inhibitors of hepatitis C virus infection; AID 651820; 340,000 compounds, 3.4% hits; Potency, µM (highest dose often 41.8 µM), actives largely listed as inhibitors; Huh7.5.1 HCVcc-Cre infection, luciferase reporter, 44 h
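1,000 cells/well; 4 h culture; + compound; + HCVcc-Cre (~0.5 moi); 44 h; luciferase substrate, RT 15 min; read 15 sec.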
Pf growth 96h – P. falciparum growth inhibition at 96 hours. P. falciparum luciferase reporter growth, 96 h. Potency, µM (series often up to 28.7 µM), usual class: inhibitors. 320,000 compounds, 6.9% hits. AID 504834
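Readout is luminescence from an integrated firefly luciferase in P. falciparum. Red cells, 2% hematocrit and 0.05% parasitemia final, were cultured with compound through two parasite generations (96 hours) at 37 C, 5% CO2.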
AMA1-RON2 inh – inhibitors of Plasmodium falciparum AMA1-RON2 interaction | AlphaScreen AMA1-biotinylated RON2 peptide binding | Potency, µM (titrated, usually from 58.2 µM), actives largely listed as inhibitors | 360,000 compounds, 0.2% hits | AID 720542; note: nearly all actives have a fitted effect of over 45% in size
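AMA1 (3D7) with his tag at 25 nM final met compounds first, then biotinylated RON2 peptide at 25 nM; detection used donor plus acceptor beads, 10 µg/mL apiece, read by AlphaScreen after 30 min at room temperature.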
Hits are given with their value; [ ] = dose if it differs, or a comment. Rows were chosen to be rich in hits. Some 11% of all compounds tested hit in one or more screens of this group. Calls come from the whole dose curve; as a rule, active = well fitted curve in the direction sought with a large enough effect; inconclusive = small, poorly fitted or top-dose-only effect, or another doubt; inactive = no such curve, though single readings can be large; an effect the other way counts as inactive or inconclusive.

Results for O=C(Nc1ccccc1)c1cccc2c(-c3cccnc3)coc12 ?
AMA1-RON2 inh: inactive

How did Cc1nc(/N=C(\N)NC(=O)N2c3ccccc3Sc3ccccc32)nc2ccccc12 do in these assays?
Pf growth 48h: inconclusive; HCV inhibitor: inconclusive; Pf growth 96h: inconclusive; AMA1-RON2 inh: inactive

How did CC(SC1=NCCN1S(=O)(=O)c1ccc(F)cc1)c1ccccc1 (stereo not drawn) do in these assays?
Pf growth 48h: inconclusive; HCV inhibitor: inconclusive; Pf growth 96h: 11.7µM; AMA1-RON2 inh: inactive

Results for COc1cccc(-c2cccc(-c3nc(C(=O)NCCCN4CCOCC4)cc4c3[C@H](CCO)N(S(=O)C(C)(C)C)C4)c2)c1 (stereo partly drawn) ?
AMA1-RON2 inh: inactive

How did CCN(CC)Cc1c(C(=O)N/N=C/c2cccs2)nnn1-c1nonc1N do in these assays?
Pf growth 48h: inactive; HCV inhibitor: inactive; Pf growth 96h: inactive; AMA1-RON2 inh: inactive

What do the screens show for `COc1cccc(OC)c1C(=O)NCC12CC3CC(C1)CC(CNC(=O)c1c(OC)cccc1OC)(C3)C2`?
Pf growth 48h: inactive; HCV inhibitor: inactive; Pf growth 96h: 3.3µM; AMA1-RON2 inh: inactive

Results for CCO[C@H]1OC(C(=O)N2CCN(Cc3ccc4c(c3)OCO4)CC2)=C[C@@H](c2csc3ccccc23)[C@@H]1CCCO ?
Pf growth 48h: 12µM; HCV inhibitor: inconclusive; Pf growth 96h: inconclusive; AMA1-RON2 inh: inactive

Results for O=C1CC(N2CCOCC2)C(=O)N1c1ccc(Cl)cc1 (stereo not drawn) ?
Pf growth 48h: 7.38µM; HCV inhibitor: inactive; Pf growth 96h: inactive; AMA1-RON2 inh: inactive

Results for Nc1nc(-c2ccccc2)c(CCCNc2ccccc2)c(=O)[nH]1 ?
HCV inhibitor: inactive; AMA1-RON2 inh: inactive

How did O=[N+]([O-])/C=C/c1cn(Cc2ccc(Cl)cc2)c2ccccc12 do in these assays?
Pf growth 48h: 3.7µM; HCV inhibitor: inconclusive; Pf growth 96h: inconclusive; AMA1-RON2 inh: inconclusive

What do the screens show for `O=C(c1cc(C(=O)NCc2ccc(Cl)cc2)c(=O)n(Cc2ccc(Cl)cc2)c1)c1cc(F)ccc1O`?
Pf growth 48h: 2.94µM; HCV inhibitor: inconclusive; Pf growth 96h: 1.47µM; AMA1-RON2 inh: inactive

What do the screens show for `O=C1N=C(N2CCCC2)CN1c1ccccc1`?
Pf growth 48h: inactive; HCV inhibitor: inactive; Pf growth 96h: inactive; AMA1-RON2 inh: inactive

What do the screens show for `O=C(O)CCc1cc(I)c(Oc2ccc(O)c(I)c2)c(I)c1`?
Pf growth 48h: inconclusive; Pf growth 96h: inactive

Results for CCOc1ccc(N2C(=O)CC(Cc3cc(C)cc(C)c3)C2=O)cc1 (stereo not drawn) ?
Pf growth 48h: inactive; HCV inhibitor: inactive; Pf growth 96h: inconclusive; AMA1-RON2 inh: inactive

What do the screens show for `CC#CCN1c2ccccc2[C@]23C[C@@H](C(=O)OC)N(C(=O)NC4CCCCC4)C2=NC(C(=O)OC)=C(C(=O)OC)[C@H]13`?
HCV inhibitor: inactive; AMA1-RON2 inh: inactive

Results for Cc1cccc(NC(=O)CNC(=O)CSc2nnc(C(F)(F)F)n2C)c1C ?
Pf growth 48h: inactive; HCV inhibitor: inactive; Pf growth 96h: inactive; AMA1-RON2 inh: inactive

What do the screens show for `COc1cc(C(=O)Nc2nc(-c3ccc(Cl)cc3)c(C)s2)ccc1OCC(=O)Nc1ccc(F)cc1`?
Pf growth 48h: inconclusive; HCV inhibitor: inconclusive; Pf growth 96h: 4.15µM; AMA1-RON2 inh: inactive

What do the screens show for `O=c1c2sc3nc(N4CCOCC4)c4c(c3c2ncn1-c1ccccc1)CCCC4`?
Pf growth 48h: inconclusive; HCV inhibitor: 10µM; Pf growth 96h: inactive; AMA1-RON2 inh: inactive

Results for Cc1cc(C(=O)CC#N)c(C)n1-c1ccc(OC(F)F)cc1 ?
Pf growth 48h: inconclusive; HCV inhibitor: inconclusive; Pf growth 96h: 13µM; AMA1-RON2 inh: inactive

How did COC(=O)c1ccc(Cn2cc(/C=C\[N+](=O)[O-])c3ccccc32)o1 do in these assays?
Pf growth 48h: 4.7µM; HCV inhibitor: inactive; Pf growth 96h: inconclusive; AMA1-RON2 inh: inactive

How did C/C=C(\C)C(=O)NCCN1C2=NC[C@H](Cc3ccccc3)N2C[C@@H]1Cc1ccc(OC)cc1 do in these assays?
HCV inhibitor: inactive; AMA1-RON2 inh: inactive

What do the screens show for `COCCN(C(=O)COC(=O)c1ccccc1NCc1ccco1)c1c(N)n(Cc2ccccc2)c(=O)[nH]c1=O`?
Pf growth 48h: inconclusive; HCV inhibitor: inconclusive; Pf growth 96h: inconclusive; AMA1-RON2 inh: inactive

Results for Cc1ccccc1S(=O)(=O)N(C)C[C@@H]1OCc2cnnn2CCCC(=O)N([C@@H](C)CO)C[C@H]1C ?
AMA1-RON2 inh: inactive

Results for C[C@H](CO)N1C[C@H](C)[C@@H](CN(C)Cc2ccc(-c3ccccc3)cc2)OCc2cnnn2CCCC1=O ?
AMA1-RON2 inh: inactive

What do the screens show for `CCCC1CCc2c(sc(NC(=O)OCC)c2C#N)C1` (stereo not drawn)?
Pf growth 48h: inactive; HCV inhibitor: inactive; Pf growth 96h: 12µM; AMA1-RON2 inh: inactive

How did Fc1ccc(/C=N/Nc2ncnc3nc[nH]c23)cc1F do in these assays?
Pf growth 48h: inconclusive; HCV inhibitor: inactive[8.37 µM]; Pf growth 96h: 9.3µM; AMA1-RON2 inh: inactive

How did COc1ccc(CNCCc2c[nH]c3ccccc23)c(OC)c1OC do in these assays?
Pf growth 48h: inactive; HCV inhibitor: inactive; Pf growth 96h: inconclusive; AMA1-RON2 inh: inactive

Results for CC(=O)Nc1ccc(N2C(=O)c3ccc(S(=O)(=O)c4ccc(C(=O)O)cc4)cc3C2=O)cc1 ?
Pf growth 48h: 12µM; HCV inhibitor: inactive; Pf growth 96h: inactive; AMA1-RON2 inh: inactive

What do the screens show for `COc1ccc(C(=O)C2CCCN(C(=O)c3cccnc3SC)C2)c(C)c1` (stereo not drawn)?
Pf growth 48h: inconclusive; HCV inhibitor: inactive; Pf growth 96h: inconclusive; AMA1-RON2 inh: inactive

What do the screens show for `COCCOc1cc(N(CC(=O)N(C)C)S(=O)(=O)c2ccccc2)c(Cl)cc1Cl`?
Pf growth 48h: inactive; HCV inhibitor: inactive; Pf growth 96h: 11.7µM; AMA1-RON2 inh: inactive

How did CC(OC(=O)Cc1ccsc1)C(=O)Nc1ccc(C(N)=O)cc1 (stereo not drawn) do in these assays?
Pf growth 48h: inactive; HCV inhibitor: inactive; Pf growth 96h: inconclusive; AMA1-RON2 inh: inactive

Results for COc1ccc(-c2cc(C(F)(F)F)nc(N3CCN(Cc4ccccc4)CC3)n2)cc1OC ?
Pf growth 48h: 10µM; HCV inhibitor: inactive; Pf growth 96h: inactive; AMA1-RON2 inh: inactive

Results for CN(Cc1ccccc1)S(=O)(=O)c1ccc2c(c1)n(C)c(=O)n2C ?
Pf growth 48h: inactive; HCV inhibitor: inactive; Pf growth 96h: inactive[5.75 µM]; AMA1-RON2 inh: inactive

How did Cn1ccc2c(/C=C/c3ccc(F)cc3)cc3c(c21)C1CCC3C1 (stereo not drawn) do in these assays?
AMA1-RON2 inh: inactive

Results for c1ccc2oc(-c3[nH]ncc3CN(Cc3ccncc3)CC3CCCO3)cc2c1 (stereo not drawn) ?
Pf growth 48h: inconclusive; HCV inhibitor: inactive; Pf growth 96h: inconclusive; AMA1-RON2 inh: inactive

Results for O=C(NCC(c1cccs1)N1CCOCC1)c1cc(-c2ccc(F)cc2)nc2ccccc12 (stereo not drawn) ?
Pf growth 48h: inconclusive; HCV inhibitor: 7.08µM; Pf growth 96h: inconclusive; AMA1-RON2 inh: inactive

What do the screens show for `CCC(=O)N1CCc2cc(S(=O)(=O)N3CCN(c4ccccc4)CC3)ccc21`?
Pf growth 48h: inactive; HCV inhibitor: inactive; Pf growth 96h: inconclusive; AMA1-RON2 inh: inactive

Compound activity (PubChem BioAssay)
